About 83,000 compounds went through this panel and 20% of them were active in at least one assay; those are over-represented in the sample as a whole.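 Values shown are percent growth following 48 h exposure of cells in 96-well plates to a single concentration of compound; below 10 was considered active.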 Values without a mark were called inactive. The source made the active and inactive calls.

What all share (assay): NCI-60 one-dose screen, 48 h (100 = growth as untreated, 0 = no growth, -100 = all killed)
One test relates to HCT-15 colon. The following applies: 10 µM unless noted.
A further test deals with HT29 colon. The following applies: 10 µM unless noted.
Another test has as its system SNB-75 CNS. The conditions noted are these: 10 µM unless noted.
Another test concerns SNB-19 CNS. The conditions noted are these: 10 µM unless noted.
In a further test the test system is U251 CNS. The following applies: 10 µM unless noted.
In another test the test system is PC-3 prostate. The following applies: 10 µM unless noted.
Another test has as its system SK-MEL-5 melanoma. The following applies: 10 µM unless noted.
A further test has as its system UACC-62 melanoma. The following applies: 10 µM unless noted.
Another test concerns LOX IMVI melanoma. The following applies: 10 µM unless noted.
Another test concerns SK-MEL-28 melanoma. The conditions noted are these: 10 µM unless noted.
The test system of another test is EKVX NSCLC. The conditions noted are these: 10 µM unless noted.
In a further test the test system is SN12C renal. The following applies: 10 µM unless noted.
The next test has as its system UO-31 renal. The conditions noted are these: 10 µM unless noted.
In a further test the test system is TK-10 renal. The conditions noted are these: 10 µM unless noted.
In the next test the test system is ACHN renal. The conditions noted are these: 10 µM unless noted.
The next test concerns CAKI-1 renal. The following applies: 10 µM unless noted.
A further test concerns A498 renal. The following applies: 10 µM.
Another test has as its system HL-60(TB) leukemia. The following applies: 10 µM unless noted.
The subject of another test is CCRF-CEM leukemia. The conditions noted are these: 10 µM unless noted.
Another test has as its system SK-MEL-2 melanoma. The following applies: 10 µM unless noted.

In the case of `COC(=O)[C@@]1(O)C[C@H]2O[C@]1(C)n1c3ccccc3c3c4c(c5c6ccccc6n2c5c31)C(=O)NC4`, the growth in the test on HCT-15 colon was -29.3% (active); with HT29 colon, -24.6% (active); with SNB-75 CNS, -97.1% (active); in the test on SNB-19 CNS, -27.9% (active); in the test on U251 CNS, -67.1% (active); in the test on PC-3 prostate it was -50.3% (active). The growth was -89.4% (active) in the test on SK-MEL-5 melanoma; -47.4% (active) with UACC-62 melanoma; -69.2% (active) with LOX IMVI melanoma; -58.9% (active) in the test on SK-MEL-28 melanoma; -30.9% (active) in the test on EKVX NSCLC; -47.2% (active) in the test on SN12C renal. In addition, the growth in the test with UO-31 renal is -57.9% (active); with TK-10 renal, -86.3% (active); with ACHN renal, -27.3% (active); in the test with CAKI-1 renal, -97.5% (active); in the test on A498 renal it was -96.6% (active); in the test with HL-60(TB) leukemia, -44.5% (active). In the test on CCRF-CEM leukemia, the growth is 0.604% (active).

`N#Cc1c(Br)n(C2OC(CO)C(O)C2O)c2ncnc(N)c12` (configuration not stated): the growth in the test with HCT-15 colon is 43.9%; with HT29 colon, 43.8%; with SNB-75 CNS, 76.2%; with SNB-19 CNS, 101%; in the test on U251 CNS, 69.4%; with PC-3 prostate it was 16.5%. For the same compound, the growth with SK-MEL-5 melanoma was 95.9%; in the test on UACC-62 melanoma, 77.9%; in the test with LOX IMVI melanoma, 57.2%; in the test with SK-MEL-28 melanoma, 43.7%; with EKVX NSCLC, 95.7%; with SN12C renal, 60.3%. Moreover, the growth was 42.3% with UO-31 renal; 78.4% in the test on ACHN renal; -16.3% (active) in the test on A498 renal; -33.7% (active) in the test on HL-60(TB) leukemia; 8.19% (active) in the test on CCRF-CEM leukemia.

With `COC(=O)[C@@H](C)C[C@H](Cc1ccccc1)NC(=O)c1csc([C@@H](C[C@H](C(C)C)N(C)C(=O)[C@@H](NC(=O)[C@H]2CCCCN2C)c2ccc(F)cc2)OC(C)=O)n1`, the growth with HCT-15 colon is 15.5%; with HT29 colon, 6.87% (active); in the test on SNB-75 CNS, 30.7%; in the test on SNB-19 CNS it was 74.8%; in the test on U251 CNS it was 4.87% (active); with PC-3 prostate it was 15.8%. Further, the growth in the test on SK-MEL-5 melanoma is -46.3% (active); in the test on UACC-62 melanoma, 40%; with LOX IMVI melanoma, 7.62% (active); with SK-MEL-28 melanoma it was 49.6%; in the test with EKVX NSCLC, 29.8%; in the test on SN12C renal, 15.4%. For the same compound, the growth is 35.2% with UO-31 renal; 19.4% in the test with ACHN renal; 14% in the test with CAKI-1 renal; -9.07% (active) in the test with A498 renal; -42.6% (active) in the test on HL-60(TB) leukemia; 8.77% (active) in the test with CCRF-CEM leukemia.

Turning to `O=C(Nc1ccncc1F)c1cn(CC2CC2)c2ccccc12`, the growth in the test on HCT-15 colon was 97.3%; in the test with HT29 colon, 102%; in the test with SNB-75 CNS, 103%; in the test on SNB-19 CNS, 97.2%; in the test on U251 CNS, 98.4%; in the test with PC-3 prostate, 97.6%. The growth in the test with SK-MEL-5 melanoma is 97.3%; with UACC-62 melanoma, 95.3%; with LOX IMVI melanoma, 97%; in the test with SK-MEL-2 melanoma, 98.8%; in the test with EKVX NSCLC, 89.2%; in the test on SN12C renal, 102%. Further, the growth in the test on UO-31 renal is 93.9%; in the test on TK-10 renal, 103%; in the test on ACHN renal, 108%; with CAKI-1 renal, 98.2%; with A498 renal, 91%; in the test with HL-60(TB) leukemia, 100%. Besides, in the test on CCRF-CEM leukemia, the growth was 102%.

Turning to `CC(C)[C@]12O[C@H]1[C@@H]1O[C@]13[C@]1(O[C@H]1C[C@H]1c4c(C(=O)c5ccccc5)oc(OC(=O)c5ccccc5)c4CC[C@@]13C)[C@@H]2O`, the growth is 5.32% (active) with HCT-15 colon; 8.55% (active) with HT29 colon; -30.5% (active) in the test with SNB-75 CNS; 13.8% in the test with SNB-19 CNS; 12.1% in the test on U251 CNS; -0.741% (active) in the test on PC-3 prostate. Further, the growth was -51.9% (active) in the test on SK-MEL-5 melanoma; -28.7% (active) in the test with UACC-62 melanoma; 9.13% (active) in the test on LOX IMVI melanoma; -69.5% (active) in the test with SK-MEL-28 melanoma; -17.2% (active) in the test with EKVX NSCLC; 23.7% in the test on SN12C renal. Further, the growth in the test on UO-31 renal was 7.34% (active); in the test with TK-10 renal, 44%; in the test with ACHN renal, 10.6%; with A498 renal, -49.4% (active); in the test with HL-60(TB) leukemia it was -46% (active); in the test on CCRF-CEM leukemia, -32.5% (active).

Turning to `CCCC[C@H](NC(=O)[C@H]1CCCCN1C)C(=O)N(C)[C@H](C[C@@H](OC(C)=O)c1nc(C(=O)N[C@@H](Cc2ccccc2)C[C@H](C)C(=O)OCC)cs1)C(C)C`, the growth with HCT-15 colon is 20.4%; in the test on HT29 colon, -16.4% (active); with SNB-75 CNS, 41.9%; in the test on SNB-19 CNS it was 37.5%; with U251 CNS it was 5.09% (active); in the test with PC-3 prostate, 17.5%. Also, the growth was -26% (active) in the test with SK-MEL-5 melanoma; 46.2% with UACC-62 melanoma; 17.9% with LOX IMVI melanoma; 67.4% with SK-MEL-28 melanoma; 47.8% in the test with EKVX NSCLC; 23.9% in the test with SN12C renal. Further, the growth in the test on UO-31 renal is 31.9%; in the test on ACHN renal, 13.5%; in the test with A498 renal, -11.9% (active); in the test on HL-60(TB) leukemia, -25.7% (active); in the test with CCRF-CEM leukemia, 8.81% (active).

For the compound `CCCCCC1(CCBr)C(=O)NC(=O)NC1=O`, the growth in the test with HCT-15 colon is 97.7%; in the test on HT29 colon it was 107%; with SNB-75 CNS, 99.2%; with SNB-19 CNS, 111%; with U251 CNS, 93.4%; with PC-3 prostate, 100%. Also, the growth is 109% with SK-MEL-5 melanoma; 108% in the test with UACC-62 melanoma; 104% in the test on LOX IMVI melanoma; 118% in the test on SK-MEL-28 melanoma; 107% in the test with SN12C renal; 86.7% with UO-31 renal. In addition, the growth was 102% with ACHN renal, 88.4% in the test with A498 renal and 102% in the test on CCRF-CEM leukemia.

As for `CC[C@H](C)[C@H](NC(=O)c1nccn1C)C(=O)N(C)[C@H](C[C@@H](OC(C)=O)c1nc(C(=O)N[C@@H](Cc2ccccc2)C[C@H](C)C(=O)OC)cs1)C(C)C`, the growth in the test with HCT-15 colon was 10.5%; in the test on HT29 colon it was -6.75% (active); in the test on SNB-75 CNS it was 15.8%; in the test on SNB-19 CNS it was 37.3%; with U251 CNS it was 9.94% (active); in the test on PC-3 prostate, 25.2%. Moreover, the growth in the test with SK-MEL-5 melanoma was -0.799% (active); with UACC-62 melanoma, 55.7%; in the test on LOX IMVI melanoma, 17.6%; in the test with SK-MEL-2 melanoma it was 28.5%; in the test with EKVX NSCLC, 52.8%; in the test on SN12C renal it was 40.2%. The growth in the test on UO-31 renal is 47.3%; with TK-10 renal, 41.9%; with ACHN renal, 42.3%; with CAKI-1 renal, 33.8%; in the test with A498 renal it was -9.78% (active); with HL-60(TB) leukemia, -43.5% (active). Also, the growth in the test on CCRF-CEM leukemia was 15.9%.

These data come from PubChem BioAssay (NCI).
